# Compounds without any hit were thinned out: in the full panel of roughly 79,000, 15% have a hit. A number with no mark means an inactive call. Calls of active or inactive are those of the source. Rule as the data show it: active = growth inhibition above about 70%; inactive = the rest.
# Legend:
# [1] = NCI Yeast Anticancer Drug Screen. Data for the rad50 strain (AID 155);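 also: 0% = growth of vehicle-only cultures of the same strain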; conditions: S. cerevisiae rad50 strain growth inhibition, hits give high values
# Outline: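 Readout: growth inhibition relative to vehicle-treated cultures. Compound exposure was carried out in a genetically defined yeast strain deficient in DNA damage repair.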
# [2] = NCI Yeast Anticancer Drug Screen. Data for the mec2-1 strain (AID 157); conditions: S. cerevisiae mec2-1 strain, hits give high values
# Outline: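 Growth inhibition is read against vehicle-treated controls after compound exposure of the mec2-1 yeast strain, which is defective in DNA damage repair or cell cycle control.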
# [3] = NCI Yeast Anticancer Drug Screen. Data for the sgs1 mgt1 strain (AID 161);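 also: 0% = growth of cultures given vehicle only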; conditions: S. cerevisiae sgs1 mgt1 strain, hits give high values
# Outline: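 Compounds are added to genetically altered yeast, and growth is compared with cultures given vehicle alone to give percent inhibition.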
# [4] = NCI Yeast Anticancer Drug Screen. Data for the cln2 rad14 strain (AID 165);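 also: 0% = growth equal to vehicle treated cultures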; conditions: S. cerevisiae cln2 rad14 strain, hits give high values
# Outline: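 Growth inhibition, relative to vehicle-treated controls, is the read-out. The test organism is a yeast strain with defined genetic alterations, cln2 rad14.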
# [5] = NCI Yeast Anticancer Drug Screen. Data for the bub3 strain (AID 167); conditions: S. cerevisiae bub3 mutant strain, hits give high values
# Outline: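 Readout: yeast growth inhibition, expressed relative to vehicle-only wells. The test organism is a mutant strain from a panel with lesions in DNA repair or checkpoint genes.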
# [6] = NCI Yeast Anticancer Drug Screen. Data for the mlh1 rad18 strain (AID 175); conditions: S. cerevisiae mlh1 rad18 strain growth inhibition, hits give high values
# Outline: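 Cells of a genetically altered yeast strain, deficient in DNA damage repair, were treated with compound. Their growth was then compared with that of vehicle-treated cultures to give inhibition.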
# [7] = at 5.0 µM (retest, dose inferred, filed as 0.5)
# [8] = at 50.0 µM (retest, dose inferred, filed as 5.0)
Structure (SMILES),"growth inhibition [1, 7]","growth inhibition [1, 8]",growth inhibition ([1]; at 50.0 µM),"growth inhibition [2, 7]","growth inhibition [2, 8]",growth inhibition ([2]; at 50.0 µM),"growth inhibition [3, 7]","growth inhibition [3, 8]",growth inhibition ([3]; at 50.0 µM),"growth inhibition [4, 7]","growth inhibition [4, 8]",growth inhibition ([4]; at 50.0 µM),"growth inhibition [5, 7]","growth inhibition [5, 8]",growth inhibition ([5]; at 50.0 µM),"growth inhibition [6, 7]","growth inhibition [6, 8]",growth inhibition ([6]; at 50.0 µM)
CCCCC#CC(=O)OCCCCC,-2%,0%,-18.9%,4%,1%,-3.1%,1%,3%,-13.4%,-5%,-2%,25.1%,1%,3%,-14.6%,-2%,-4%,-16.4%
O=C1CSC(=S)N1c1ccc(I)cc1,1%,34%,99% (active),-2%,11%,99% (active),2%,59%,99.2% (active),-2%,-8%,83.8% (active),-6%,26%,99% (active),0%,75% (active),98.7% (active)
O=[N+]([O-])c1c(Cl)ccc2nsnc12,24%,97% (active),99.4% (active),-27%,97% (active),99.2% (active),-14%,98% (active),98.8% (active),-56%,84% (active),98.6% (active),-49%,96% (active),98.5% (active),-50%,97% (active),99% (active)
CCOP(=O)(OCC)C(=C1C=C(C(C)(C)C)C(=O)C(C(C)(C)C)=C1)P(=O)(OCC)OCC,2%,97% (active),98.2% (active),-15%,99% (active),96.8% (active),0%,89% (active),98.8% (active),-4%,99% (active),97.2% (active),5%,99% (active),97.2% (active),-12%,98% (active),96.8% (active)
Nc1cc(F)cc(F)c1[N+](=O)[O-],4%,21%,41%,4%,22%,0.45%,1%,18%,53.3%,-1%,6%,-15.4%,-1%,19%,-1.5%,7%,26%,79.7% (active)
Oc1ccc[nH]c1=S,19%,18%,18.4%,6%,12%,12.2%,3%,-34%,85.2% (active),8%,-4%,-8.7%,13%,-2%,74.5% (active),23%,12%,90.9% (active)
CC1C/C(=N\N(C)C)C(C#N)(C#N)C1(C#N)C#N (centres undefined),30%,99% (active),81% (active),45%,99% (active),81.1% (active),26%,97% (active),66.5%,27%,79% (active),37.8%,47%,99% (active),62.2%,59%,99% (active),92% (active)
COc1ccc(C2c3cc4c(cc3OC(C)(O)C2C)OCO4)cc1 (centres undefined),5%,94% (active),98.8% (active),8%,94% (active),95.4% (active),8%,92% (active),92% (active),8%,84% (active),97.5% (active),-2%,96% (active),98.3% (active),-2%,93% (active),98.5% (active)

# From PubChem BioAssay (NCI)
